Test systems include RPMI-8226 leukemia; OVCAR-8 ovarian; OVCAR-5 ovarian; OVCAR-4 ovarian; SK-OV-3 ovarian; IGROV1 ovarian; OVCAR-3 ovarian; HS 578T breast; NCI/ADR-RES ovarian; T-47D breast; BT-549 breast; MDA-MB-435 melanoma; SW-620 colon; MCF7 breast; HCT-116 colon; HCC-2998 colon; KM12 colon; MDA-MB-468 breast.
Common to all, as to test: NCI-60 one-dose screen, 48 h (100 = growth as untreated, 0 = no growth, -100 = all killed)
Common to all, as to settings: 10 µM

This is part of a sample that, as a whole, favours compounds with a hit. Of some 83,000 tested, about 20% had one in any assay.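 96-well plates, one dose, 48 hours. Percent growth reported; active if below 10.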 Values without a mark were called inactive. The source made the active and inactive calls.

For `COc1ccc(-c2nc(S(=O)(=O)c3ccccc3)c(S(C)(=O)=O)o2)cc1`, the growth was -39.9% (active) in the experiment on RPMI-8226 leukemia; -28.3% (active) with OVCAR-8 ovarian; -77.2% (active) in the experiment with OVCAR-5 ovarian; -87% (active) in the experiment with OVCAR-4 ovarian; 97.9% in the experiment with SK-OV-3 ovarian; 77.2% in the experiment on IGROV1 ovarian. Also, the growth in the experiment on OVCAR-3 ovarian is -81.8% (active); in the experiment with HS 578T breast, 75.2%; in the experiment with NCI/ADR-RES ovarian, 0.892% (active); in the experiment with T-47D breast it was -64.5% (active); in the experiment on BT-549 breast it was 3.82% (active); in the experiment with MDA-MB-435 melanoma, -60.2% (active). Further, the growth in the experiment with SW-620 colon is -25.3% (active); in the experiment with MCF7 breast, -57.5% (active); in the experiment with HCT-116 colon, 0.823% (active); in the experiment with HCC-2998 colon, -26.8% (active); in the experiment with KM12 colon, 66%; in the experiment on MDA-MB-468 breast, -88.1% (active).

For `O=C(c1ccc(-n2c(=O)[nH]c3ccccc3c2=O)cc1)N1CCOCC1`, the growth with RPMI-8226 leukemia is 120%; in the experiment on OVCAR-8 ovarian, 108%; in the experiment with OVCAR-5 ovarian, 102%; in the experiment with OVCAR-4 ovarian, 114%; in the experiment with SK-OV-3 ovarian, 124%; in the experiment on IGROV1 ovarian, 104%. Moreover, the growth in the experiment on OVCAR-3 ovarian was 108%; in the experiment with HS 578T breast, 101%; in the experiment with NCI/ADR-RES ovarian, 106%; in the experiment on T-47D breast, 99.7%; with BT-549 breast, 75.6%; in the experiment with MDA-MB-435 melanoma, 102%. The growth in the experiment on SW-620 colon is 97.1%; with MCF7 breast, 101%; in the experiment on HCT-116 colon, 99.2%; in the experiment with HCC-2998 colon, 116%; with KM12 colon, 114%; in the experiment with MDA-MB-468 breast, 94.7%.

For the molecule `O=C(Nc1cc(Cl)cc(Cl)c1)Nc1cc(Cl)cc(Cl)c1`, the growth in the experiment with RPMI-8226 leukemia is -42.4% (active); with OVCAR-8 ovarian it was 0.191% (active); in the experiment with OVCAR-5 ovarian, 1.87% (active); with OVCAR-4 ovarian, 10.8%; in the experiment with SK-OV-3 ovarian, -15.8% (active); in the experiment with IGROV1 ovarian, 7.38% (active). Besides, the growth with OVCAR-3 ovarian is -31.5% (active); in the experiment on HS 578T breast, -19.3% (active); in the experiment on NCI/ADR-RES ovarian it was -24.1% (active); with T-47D breast, -18.9% (active); with BT-549 breast, -41.1% (active); in the experiment on MDA-MB-435 melanoma, -47% (active). For the same molecule, the growth is -42.3% (active) in the experiment on SW-620 colon; -21.2% (active) with MCF7 breast; -79.3% (active) with HCT-116 colon; -27.3% (active) in the experiment with HCC-2998 colon; -22.9% (active) in the experiment with KM12 colon; -40.1% (active) in the experiment on MDA-MB-468 breast.

Take `Cc1cc(C)nc(SCC(=O)Nc2ccc(S(N)(=O)=O)cc2)n1`: the growth in the experiment on RPMI-8226 leukemia is 99.5%; with OVCAR-8 ovarian, 105%; with OVCAR-5 ovarian, 107%; with OVCAR-4 ovarian, 112%; in the experiment with SK-OV-3 ovarian it was 106%; in the experiment with IGROV1 ovarian, 109%. Further, the growth in the experiment on OVCAR-3 ovarian is 113%; in the experiment with HS 578T breast, 114%; in the experiment with NCI/ADR-RES ovarian, 106%; in the experiment with T-47D breast it was 105%; in the experiment with BT-549 breast, 132%; in the experiment with MDA-MB-435 melanoma it was 107%. The growth was 116% with SW-620 colon; 96.6% in the experiment on MCF7 breast; 111% in the experiment on HCT-116 colon; 109% in the experiment with HCC-2998 colon; 107% in the experiment on KM12 colon; 98.2% in the experiment with MDA-MB-468 breast.

With `Cc1ccc(C(C)C)cc1NC(=O)c1ccccc1O`, the growth was 3.01% (active) in the experiment on RPMI-8226 leukemia; 59.1% with OVCAR-8 ovarian; 96.2% in the experiment on OVCAR-5 ovarian; 24.6% with OVCAR-4 ovarian; 44.5% in the experiment with SK-OV-3 ovarian; 54.3% in the experiment with IGROV1 ovarian. In addition, the growth with OVCAR-3 ovarian was 29.9%; in the experiment with HS 578T breast it was 43%; with NCI/ADR-RES ovarian, 29.1%; in the experiment with T-47D breast it was 22%; in the experiment with BT-549 breast, -2.14% (active); in the experiment with MDA-MB-435 melanoma, 44.7%. Moreover, the growth in the experiment with SW-620 colon was 62.8%; in the experiment with MCF7 breast, 40.2%; with HCT-116 colon, 34.6%; with HCC-2998 colon it was 47.5%; in the experiment on KM12 colon, 48.5%; in the experiment with MDA-MB-468 breast it was 40%.

For `C/C(=C\CC/C=C(\C)CC/C=C(\C)CC[C@@H](O)C(C)(C)O)CC/C=C(\C)CC[C@@H](O)C(C)(C)O`, the growth with RPMI-8226 leukemia is -11.4% (active); in the experiment on OVCAR-8 ovarian, 47.6%; in the experiment on OVCAR-5 ovarian it was 56.1%; in the experiment on OVCAR-4 ovarian, 42%; in the experiment with SK-OV-3 ovarian it was 64.4%; in the experiment with IGROV1 ovarian, 76.8%. The growth was 42.6% in the experiment on OVCAR-3 ovarian; 39% in the experiment with HS 578T breast; 30.2% in the experiment with NCI/ADR-RES ovarian; 6.38% (active) in the experiment with T-47D breast; 8.56% (active) in the experiment on BT-549 breast; 39.5% in the experiment with MDA-MB-435 melanoma. The growth with SW-620 colon was 43%; in the experiment on MCF7 breast it was 13.8%; in the experiment with HCT-116 colon, 10%; in the experiment on HCC-2998 colon it was 31.7%; in the experiment on KM12 colon, 25.5%; in the experiment with MDA-MB-468 breast it was 0.844% (active).

For `O=C(c1ccc(Cl)cc1)C1[C@H](c2ccccc2Br)[C@@H](c2ccccc2)NC12C(=O)Nc1ccc(Cl)cc12` (some centres undefined), the growth with RPMI-8226 leukemia was 10.8%; with OVCAR-8 ovarian it was 24.2%; in the experiment on OVCAR-5 ovarian, 20.8%; in the experiment with OVCAR-4 ovarian, 27%; in the experiment on SK-OV-3 ovarian it was 42.9%; in the experiment on IGROV1 ovarian, 17.7%. In addition, the growth is 4.76% (active) in the experiment with OVCAR-3 ovarian; 27.6% with HS 578T breast; -60.1% (active) in the experiment with NCI/ADR-RES ovarian; 22% in the experiment on T-47D breast; 75.9% in the experiment with BT-549 breast; -35.1% (active) with MDA-MB-435 melanoma. Besides, the growth with SW-620 colon was 8.7% (active); with MCF7 breast, 0.103% (active); with HCT-116 colon it was 7.63% (active); with HCC-2998 colon it was -0.337% (active); in the experiment on KM12 colon, 8.12% (active); in the experiment on MDA-MB-468 breast, -40.2% (active).

For `CC(C)(C)Nc1nc2cc(Cl)c(Cl)cc2nc1S(C)(=O)=O`, the growth is 42.3% in the experiment on RPMI-8226 leukemia; 41.3% in the experiment with OVCAR-8 ovarian; 79.3% with OVCAR-5 ovarian; -6.34% (active) in the experiment with OVCAR-4 ovarian; 72.8% in the experiment with SK-OV-3 ovarian; 45.2% in the experiment with IGROV1 ovarian. For the same molecule, the growth in the experiment with OVCAR-3 ovarian was -80.3% (active); in the experiment with HS 578T breast, 56.8%; in the experiment with NCI/ADR-RES ovarian it was 7.99% (active); in the experiment with T-47D breast, 31.3%; in the experiment on BT-549 breast, -29.7% (active); in the experiment with MDA-MB-435 melanoma it was 44.6%. In addition, the growth in the experiment on SW-620 colon was -74.5% (active); with MCF7 breast, 58.8%; in the experiment on HCT-116 colon, 13.1%; in the experiment with HCC-2998 colon it was 42.2%; in the experiment on KM12 colon, 81.3%; in the experiment with MDA-MB-468 breast, -28.5% (active).

The record behind these values is PubChem BioAssay (NCI).
